# In the supplement of paper PMC11732987, “Enantioselective OTUD7B fragment discovery through chemoproteomics screening and high-throughput optimisation” (Communications Chemistry, 2025):
# A number with no mark means an inactive call.
# Experiments:
# Experiment in all cases: log2 ratio of Biotin-Ahx-Ub-VS probe labelling (fragment/DMSO); higher = less target engagement (more negative = stronger competition), active = hit call of the paper (q ≤ 0.05, log2 ratio ≤ -1)
# Settings in all cases: compound concentration: 200 uM; treatment time: 3 h
# OTUD6B = molecular target: T1, OTUD6B (UniProt Q8N6M0)
# T1 sequence (whole entry): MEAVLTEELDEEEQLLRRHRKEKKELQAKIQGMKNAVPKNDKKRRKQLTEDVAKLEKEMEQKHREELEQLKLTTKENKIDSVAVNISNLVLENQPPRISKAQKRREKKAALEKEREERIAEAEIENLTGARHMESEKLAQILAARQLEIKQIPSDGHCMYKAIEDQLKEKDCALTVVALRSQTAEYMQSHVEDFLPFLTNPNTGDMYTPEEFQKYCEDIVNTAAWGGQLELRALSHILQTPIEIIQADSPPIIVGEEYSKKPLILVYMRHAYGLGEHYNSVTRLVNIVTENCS
# Method in brief: (§1)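 HEK293T lysate (495 µg per sample, in Tris/CHAPS/IGEPAL buffer with protease inhibitors) was treated in triplicate with fragment at 200 µM or with DMSO for 3 h. It was then treated with Biotin-Ahx-Ub-VS (0.5 µM final) for 1 h. Labelled DUBs were NeutrAvidin-enriched, digested with LysC and trypsin, and run by diaPASEF LC-MS/MS. Spectronaut label-free quantities were global-median-normalised. Values are average log2 ratios fragment/DMSO by unpaired t-test, using proteins with ≥2 unique peptides.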
# OTUD7B = molecular target: T2, OTUD7B (UniProt Q6GQQ9)
# T2 sequence (whole entry): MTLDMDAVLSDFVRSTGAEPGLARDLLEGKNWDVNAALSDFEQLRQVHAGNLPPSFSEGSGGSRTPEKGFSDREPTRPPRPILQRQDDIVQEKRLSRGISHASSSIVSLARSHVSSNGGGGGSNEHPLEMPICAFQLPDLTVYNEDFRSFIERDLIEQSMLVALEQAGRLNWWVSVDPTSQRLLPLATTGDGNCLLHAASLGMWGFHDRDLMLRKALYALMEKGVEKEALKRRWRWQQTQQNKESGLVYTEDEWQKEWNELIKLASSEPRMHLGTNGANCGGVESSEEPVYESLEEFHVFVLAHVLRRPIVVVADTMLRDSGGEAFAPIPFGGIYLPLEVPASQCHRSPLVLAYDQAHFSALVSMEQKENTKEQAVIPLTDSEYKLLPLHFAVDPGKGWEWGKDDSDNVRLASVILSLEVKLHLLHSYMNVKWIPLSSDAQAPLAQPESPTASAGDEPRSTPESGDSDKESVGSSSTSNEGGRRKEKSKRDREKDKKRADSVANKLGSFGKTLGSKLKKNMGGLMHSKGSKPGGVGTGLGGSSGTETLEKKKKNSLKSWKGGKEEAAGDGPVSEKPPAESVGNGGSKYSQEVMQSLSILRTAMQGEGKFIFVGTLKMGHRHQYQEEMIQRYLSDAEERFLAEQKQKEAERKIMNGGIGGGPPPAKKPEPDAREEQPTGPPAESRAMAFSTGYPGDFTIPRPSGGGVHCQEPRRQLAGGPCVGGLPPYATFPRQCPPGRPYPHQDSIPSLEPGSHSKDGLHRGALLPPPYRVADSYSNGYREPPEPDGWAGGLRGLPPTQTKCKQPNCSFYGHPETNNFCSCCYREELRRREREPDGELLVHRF
# Method in brief: as §1
# PRPF8 = PRPF8 (UniProt Q6P2Q9)
# Method in brief: as §1
# PSMD7 = molecular target: T3, PSMD7 (UniProt P51665)
# T3 sequence (whole entry): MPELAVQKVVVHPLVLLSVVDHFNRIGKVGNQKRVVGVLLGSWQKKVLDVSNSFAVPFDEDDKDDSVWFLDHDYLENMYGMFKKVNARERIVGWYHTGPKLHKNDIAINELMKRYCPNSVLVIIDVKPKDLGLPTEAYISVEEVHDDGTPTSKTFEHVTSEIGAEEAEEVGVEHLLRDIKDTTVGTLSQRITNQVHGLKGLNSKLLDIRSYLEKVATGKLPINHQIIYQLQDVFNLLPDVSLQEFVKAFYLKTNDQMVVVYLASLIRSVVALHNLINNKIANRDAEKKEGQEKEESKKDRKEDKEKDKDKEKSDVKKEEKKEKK
# Method in brief: as §1
# UCHL1 = UCHL1 (UniProt P09936)
# Method in brief: as §1
# UCHL3 = molecular target: T4, UCHL3 (UniProt P15374)
# T4 sequence (whole entry): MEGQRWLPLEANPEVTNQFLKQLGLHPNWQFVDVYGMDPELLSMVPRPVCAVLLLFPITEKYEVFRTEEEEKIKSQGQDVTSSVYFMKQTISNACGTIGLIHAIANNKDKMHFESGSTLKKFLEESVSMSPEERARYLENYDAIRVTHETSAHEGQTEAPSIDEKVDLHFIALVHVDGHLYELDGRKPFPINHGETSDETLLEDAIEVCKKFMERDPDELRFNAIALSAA
# Method in brief: as §1
# UCHL5 = molecular target: T5, UCHL5 (UniProt Q9Y5K5)
# T5 sequence (whole entry): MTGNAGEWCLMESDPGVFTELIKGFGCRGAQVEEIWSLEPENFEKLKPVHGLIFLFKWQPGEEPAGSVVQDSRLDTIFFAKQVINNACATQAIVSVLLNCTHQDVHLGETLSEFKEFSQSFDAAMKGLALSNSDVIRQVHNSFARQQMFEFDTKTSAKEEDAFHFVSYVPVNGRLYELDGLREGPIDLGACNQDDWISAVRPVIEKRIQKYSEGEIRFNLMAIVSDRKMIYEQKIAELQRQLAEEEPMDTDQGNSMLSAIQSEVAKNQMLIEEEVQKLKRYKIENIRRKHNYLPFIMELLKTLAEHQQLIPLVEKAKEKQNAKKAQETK
# Method in brief: as §1
# USP10 = USP10 (UniProt Q14694)
# Method in brief: as §1
# USP15 = molecular target: T6, USP15 (UniProt Q9Y4E8)
# T6 sequence (whole entry): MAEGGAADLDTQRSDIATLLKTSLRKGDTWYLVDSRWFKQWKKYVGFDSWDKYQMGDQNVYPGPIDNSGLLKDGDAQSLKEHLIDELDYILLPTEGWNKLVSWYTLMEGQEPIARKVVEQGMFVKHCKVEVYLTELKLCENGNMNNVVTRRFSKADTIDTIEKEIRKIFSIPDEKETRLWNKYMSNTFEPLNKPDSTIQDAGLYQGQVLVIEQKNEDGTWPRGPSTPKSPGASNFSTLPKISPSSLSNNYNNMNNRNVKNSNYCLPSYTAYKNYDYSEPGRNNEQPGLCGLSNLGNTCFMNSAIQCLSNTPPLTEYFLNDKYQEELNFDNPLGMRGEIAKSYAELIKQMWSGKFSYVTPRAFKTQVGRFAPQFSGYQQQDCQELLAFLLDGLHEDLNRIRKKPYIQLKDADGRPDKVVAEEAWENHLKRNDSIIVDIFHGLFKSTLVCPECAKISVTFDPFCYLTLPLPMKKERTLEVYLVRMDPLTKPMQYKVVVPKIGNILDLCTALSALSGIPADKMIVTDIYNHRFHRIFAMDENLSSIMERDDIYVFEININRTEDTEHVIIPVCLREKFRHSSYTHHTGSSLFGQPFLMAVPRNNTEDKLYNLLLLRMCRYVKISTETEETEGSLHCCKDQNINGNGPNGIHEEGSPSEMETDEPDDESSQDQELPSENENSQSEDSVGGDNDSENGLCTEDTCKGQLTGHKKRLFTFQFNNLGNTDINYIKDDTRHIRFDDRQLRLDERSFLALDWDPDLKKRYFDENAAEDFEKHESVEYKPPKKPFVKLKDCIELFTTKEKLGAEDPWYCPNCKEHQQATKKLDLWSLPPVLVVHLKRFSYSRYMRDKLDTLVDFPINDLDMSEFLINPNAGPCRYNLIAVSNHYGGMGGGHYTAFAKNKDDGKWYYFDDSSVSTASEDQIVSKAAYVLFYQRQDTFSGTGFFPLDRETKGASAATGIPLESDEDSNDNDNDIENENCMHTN
# Method in brief: as §1
# USP16 = USP16 (UniProt Q9Y5T5)
# Method in brief: as §1
# Sequence of USP16 (Q9Y5T5 whole entry, looked up): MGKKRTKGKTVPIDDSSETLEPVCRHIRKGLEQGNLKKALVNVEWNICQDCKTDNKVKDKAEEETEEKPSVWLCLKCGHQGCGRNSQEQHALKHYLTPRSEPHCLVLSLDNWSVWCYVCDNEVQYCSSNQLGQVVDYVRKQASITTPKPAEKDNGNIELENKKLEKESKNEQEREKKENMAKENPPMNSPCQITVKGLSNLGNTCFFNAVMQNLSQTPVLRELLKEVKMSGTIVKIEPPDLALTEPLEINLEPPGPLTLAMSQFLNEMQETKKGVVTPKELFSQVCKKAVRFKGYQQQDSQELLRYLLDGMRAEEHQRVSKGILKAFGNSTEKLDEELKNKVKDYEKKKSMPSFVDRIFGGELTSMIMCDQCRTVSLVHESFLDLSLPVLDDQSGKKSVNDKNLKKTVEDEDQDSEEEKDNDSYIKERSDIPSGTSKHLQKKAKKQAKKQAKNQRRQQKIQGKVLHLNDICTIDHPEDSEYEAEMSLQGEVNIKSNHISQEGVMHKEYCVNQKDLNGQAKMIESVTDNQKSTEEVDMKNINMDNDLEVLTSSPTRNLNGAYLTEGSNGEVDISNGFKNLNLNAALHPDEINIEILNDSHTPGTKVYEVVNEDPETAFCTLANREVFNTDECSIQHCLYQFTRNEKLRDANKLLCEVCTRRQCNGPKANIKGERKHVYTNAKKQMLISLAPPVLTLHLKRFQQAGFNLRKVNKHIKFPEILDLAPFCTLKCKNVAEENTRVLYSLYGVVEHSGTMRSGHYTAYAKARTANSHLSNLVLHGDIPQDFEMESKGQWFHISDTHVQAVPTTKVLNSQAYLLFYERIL
# Sequence of UCHL1 (P09936 whole entry, looked up): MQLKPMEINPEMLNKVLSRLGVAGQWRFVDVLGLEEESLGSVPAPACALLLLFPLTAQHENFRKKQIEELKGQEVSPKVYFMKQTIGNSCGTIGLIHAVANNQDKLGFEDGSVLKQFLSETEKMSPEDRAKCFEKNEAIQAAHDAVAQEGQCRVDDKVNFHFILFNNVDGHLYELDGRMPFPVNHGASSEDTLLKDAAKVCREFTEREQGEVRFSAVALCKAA
# Sequence of USP10 (Q14694 whole entry): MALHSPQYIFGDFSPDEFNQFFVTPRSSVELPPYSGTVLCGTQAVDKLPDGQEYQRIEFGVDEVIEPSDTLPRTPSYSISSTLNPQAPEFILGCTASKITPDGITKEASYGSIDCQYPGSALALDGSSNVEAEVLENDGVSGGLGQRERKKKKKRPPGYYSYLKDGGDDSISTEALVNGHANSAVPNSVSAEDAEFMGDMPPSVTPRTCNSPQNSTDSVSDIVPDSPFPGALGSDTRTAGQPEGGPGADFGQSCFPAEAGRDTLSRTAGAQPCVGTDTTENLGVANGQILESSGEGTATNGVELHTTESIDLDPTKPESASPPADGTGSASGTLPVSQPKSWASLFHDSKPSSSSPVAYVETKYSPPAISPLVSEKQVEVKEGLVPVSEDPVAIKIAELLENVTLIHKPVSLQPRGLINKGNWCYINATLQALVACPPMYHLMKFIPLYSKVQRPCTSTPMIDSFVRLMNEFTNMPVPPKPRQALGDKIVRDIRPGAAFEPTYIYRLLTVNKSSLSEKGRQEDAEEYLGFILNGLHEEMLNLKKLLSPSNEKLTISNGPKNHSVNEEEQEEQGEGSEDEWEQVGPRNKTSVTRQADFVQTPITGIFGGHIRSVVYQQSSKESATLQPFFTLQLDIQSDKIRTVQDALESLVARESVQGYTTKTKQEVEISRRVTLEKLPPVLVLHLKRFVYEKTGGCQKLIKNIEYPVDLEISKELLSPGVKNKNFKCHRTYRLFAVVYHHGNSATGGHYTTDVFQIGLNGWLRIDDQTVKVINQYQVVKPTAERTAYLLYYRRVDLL
structure (smiles),measurement,setting,value
O=C(CCl)NC(Cn1ccccc1=O)c1ccccc1 (stereo not given),log2 ratio of Biotin-Ahx-Ub-VS probe labelling,OTUD6B,0.102
same,log2 ratio of Biotin-Ahx-Ub-VS probe labelling,OTUD7B,-0.332
same,log2 ratio of Biotin-Ahx-Ub-VS probe labelling,PRPF8,-0.224
same,log2 ratio of Biotin-Ahx-Ub-VS probe labelling,PSMD7,-0.094
same,log2 ratio of Biotin-Ahx-Ub-VS probe labelling,UCHL1,-1.61 (active)
same,log2 ratio of Biotin-Ahx-Ub-VS probe labelling,UCHL3,0.233
same,log2 ratio of Biotin-Ahx-Ub-VS probe labelling,UCHL5,-0.175
same,log2 ratio of Biotin-Ahx-Ub-VS probe labelling,USP10,-0.0324
same,log2 ratio of Biotin-Ahx-Ub-VS probe labelling,USP15,-0.0415
same,log2 ratio of Biotin-Ahx-Ub-VS probe labelling,USP16,-0.972
